Data reported in the supplement of paper PMC12532568.
Structures can show the parent of a compound that is named as a salt.

These compounds were tested on Danio rerio larvae Tg(actc1b:ZsGreen-LC3), 3 dpf (assay: LC3 puncta relative area vs vehicle, without NH4Cl (log2 fold change); higher = more autophagosomes). Conditions: 10 µM; treatment time 16 h; NH4Cl: none.
Description: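 Transgenic Tg(actc1b:ZsGreen-map1lc3) zebrafish larvae (2 dpf) were treated for 16 h with Tocris library compounds at 10 µM (n = 12 larvae per compound). Skeletal-muscle LC3 puncta area relative to body area was measured by high-content confocal imaging before and after 4 h of 100 mM NH4Cl (autophagic flux), normalised to vehicle (DMSO), and reported as log2 fold change.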
With CC12CC3CC(C)(C1)CC(N)(C3)C2 [Memantine hydrochloride] the “LC3 puncta (log2)” value was 0.145.
Cc1ccc(/C(=C\CN2CCCC2)c2ccccn2)cc1 [trans-Triprolidine hydrochloride] was tested, and the “LC3 puncta (log2)” value was -0.298.
CC(C)[C@H]1CC[C@H](C(=O)N[C@H](Cc2ccccc2)C(=O)O)CC1 [Nateglinide] was tested, and the “LC3 puncta (log2)” value was 0.316.
CC(C(O)c1ccc(O)cc1)N1CCC(Cc2ccccc2)CC1 (stereo not given) [Ifenprodil hemitartrate] was tested, and the “LC3 puncta (log2)” value was -0.219.
CC#CCOC(=O)C1=CCCN(C)C1 [Arecaidine but-2-ynyl ester tosylate] was tested, and the “LC3 puncta (log2)” value was 0.463.
COc1cc(N)c(Cl)cc1C(=O)OCCCN1CCCCC1 was tested, and the “LC3 puncta (log2)” value was -0.0084.
In the case of CC(C)Oc1ccc2c(=O)c3cc(C(=O)O)ccc3oc2c1, the “LC3 puncta (log2)” value is reported as 0.473.
O=C(O)c1cc(=O)c2ccccc2[nH]1 [Kynurenic acid] was tested, and the “LC3 puncta (log2)” value was 0.00327.
In the case of CN(C)CCCn1cc(C2=C(c3c[nH]c4ccccc34)C(=O)NC2=O)c2ccccc21, the “LC3 puncta (log2)” value is reported as 0.584.
CC(Cc1ccc(O)c(O)c1)(NN)C(=O)O [(S)-(-)-Carbidopa] was tested, and the “LC3 puncta (log2)” value was 0.0108.
For CC(C)[N+]1(C)[C@@H]2CC[C@H]1C[C@@H](OC(=O)C(CO)c1ccccc1)C2 (stereo not given in full) [Ipratropium bromide], the “LC3 puncta (log2)” value was -0.65.
With COc1ccccc1N1CCN(CCCCN2C(=O)c3ccccc3C2=O)CC1 [NAN-190 hydrobromide] the “LC3 puncta (log2)” value was 0.201.
In the case of CCOC(=O)C1=C(C)NC(C)=C(C(=O)OC)C1c1cccc([N+](=O)[O-])c1 (stereo not given) [Nitrendipine], the “LC3 puncta (log2)” value is reported as 0.107.
For c1cc2c(cc1C1CCCCC1)c1c3n2CCNC3CCC1 (stereo not given) [Tetrindole mesylate], the “LC3 puncta (log2)” value was 0.672.
For c1ccc(CN(CC2=NCCN2)c2ccccc2)cc1 [Antazoline hydrochloride], the “LC3 puncta (log2)” value was 0.664.
For O=[N+]([O-])c1cccc2c(Br)[nH]nc12 [3-Bromo-7-nitroindazole], the “LC3 puncta (log2)” value was 0.159.
CC(C)NCC(O)c1ccc2ccccc2c1 (stereo not given) [Pronethalol hydrochloride] was tested, and the “LC3 puncta (log2)” value was 0.437.
For COc1ccc(CCN(C)CCc2ccc(OC)c(OC)c2)cc1OC [YS-035 hydrochloride], the “LC3 puncta (log2)” value was 0.265.
For S=C(S)N1CCCC1 [Pyrrolidinedithiocarbamate ammonium], the “LC3 puncta (log2)” value was 0.439.
In the case of CCN(CC)CCOCCOC(=O)C1(c2ccccc2)CCCC1 [Carbetapentane citrate], the “LC3 puncta (log2)” value is reported as -0.0165.
In the case of CCN(CC)CCOc1ccc(Cc2ccccc2)cc1 [DPPE fumarate], the “LC3 puncta (log2)” value is reported as 0.714.
For O=C(O)C=C1CCCc2ccccc2C1O (stereo not given), the “LC3 puncta (log2)” value was 0.299.
CCOC(=O)C1=C[C@]2(CC)CCCN3CCc4c(n1c1ccccc41)[C@@H]32 [Vinpocetine] was tested, and the “LC3 puncta (log2)” value was 0.406.
O=C(O)CC/C=C\C[C@H]1CO[C@@H](c2ccccc2Cl)O[C@H]1c1ccccc1O was tested, and the “LC3 puncta (log2)” value was -0.249.
For C1COC(NC(C2CC2)C2CC2)=N1 [Rilmenidine hemifumarate], the “LC3 puncta (log2)” value was 0.278.
In the case of CNCCCCOc1ccccc1Cc1ccccc1 [Bifemelane], the “LC3 puncta (log2)” value is reported as 0.531.
O=C1CC2(CCCC2)CC(=O)N1CCNCC1COc2ccccc2O1 (stereo not given) was tested, and the “LC3 puncta (log2)” value was 0.301.
CC(C)CC(NC(=O)OCC1c2ccccc2-c2ccccc21)C(=O)O (stereo not given) was tested, and the “LC3 puncta (log2)” value was 0.0242.
For Brc1c(NC2=NCCN2)ccc2nccnc12, the “LC3 puncta (log2)” value was 0.438.
For CCN(CC)CCOC(=O)C1(c2ccc([N+](=O)[O-])cc2)CCCC1 [Nitrocaramiphen hydrochloride], the “LC3 puncta (log2)” value was 0.254.
For CCCC[C@@H](C=O)NC(=O)[C@H](CC(C)C)NC(=O)OCc1ccccc1 [Calpeptin], the “LC3 puncta (log2)” value was 1.15.
CC[C@@H]1C(=O)OC[C@@H]1Cc1cncn1C [Pilocarpine hydrochloride] was tested, and the “LC3 puncta (log2)” value was 0.203.
O=S(=O)(c1cccc2c(Cl)cccc12)N1CCCNCC1 [ML 9 hydrochloride] was tested, and the “LC3 puncta (log2)” value was 0.232.
In the case of COC(=O)/C=C/c1cc(O)ccc1O [Methyl 2,5-dihydroxycinnamate], the “LC3 puncta (log2)” value is reported as 0.0626.
In the case of c1ccc2nc(C3=NCCN3)cnc2c1 [BU 239 hydrochloride], the “LC3 puncta (log2)” value is reported as -0.208.
With Nc1cc(N2CCCCC2)nc(N)[n+]1[O-] [Minoxidil] the “LC3 puncta (log2)” value was 0.233.
NS(=O)(=O)c1cc2c(cc1Cl)NC(C1CC3C=CC1C3)NS2(=O)=O (stereo not given) [Cyclothiazide] was tested, and the “LC3 puncta (log2)” value was -0.147.
In the case of O=[N+]([O-])c1cc2nc(O)c(O)nc2cc1[N+](=O)[O-], the “LC3 puncta (log2)” value is reported as 0.0864.
O=C(O)C1=CCNCC1 [Isoguvacine hydrochloride] was tested, and the “LC3 puncta (log2)” value was 0.169.
N[C@H]1CCN(O)C1=O was tested, and the “LC3 puncta (log2)” value was 0.0498.
